Bioassay records: PubChem BioAssay, The Scripps Research Institute Molecular Screening Center
An excerpt weighted towards active compounds, which were near 4.1% of everything screened.
hgDAF12 agonist – agonists of H. glycines DAF-12 nuclear receptor; activation, % at 6.8 µM; hit rate 1.8% among 370,000; HEK293 GAL4-hgDAF12 UAS-luciferase reporter, agonist luminescence; normalized to butyrate control;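 active = activation above a cutoff set at the mean of all screened compounds plus 3 SD, cut at about 10% in these data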;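 also: 0% = DMSO wells and 100% = sodium butyrate wells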
DAX1 inh-1 – NR0B1 (DAX1) inhibition; HEK293 Gal4-DAX1 luciferase reporter, luminescence; inhibition, % at 6.75 µM; hit rate 0.99% among 340,000;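 active = inhibition above the mean over all tested compounds plus 3 SD, cut at about 4.2% in these data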;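 also: 0% = DAX1-transfected cells with DMSO and 100% = empty-vector control cells with DMSO; inhibition shows as a rise in luminescence from relieved DAX1 repression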
Target sequence (P51843 207-470 limits assumed): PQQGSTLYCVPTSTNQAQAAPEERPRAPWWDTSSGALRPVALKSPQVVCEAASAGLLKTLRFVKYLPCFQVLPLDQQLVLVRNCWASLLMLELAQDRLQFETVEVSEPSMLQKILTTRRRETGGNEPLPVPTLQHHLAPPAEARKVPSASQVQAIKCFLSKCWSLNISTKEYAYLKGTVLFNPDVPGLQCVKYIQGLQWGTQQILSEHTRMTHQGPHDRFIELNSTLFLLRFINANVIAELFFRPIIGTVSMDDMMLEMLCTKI
hcDAF-12 act – activates DAF-12 receptor from parasite H. contortus; HEK293 hcDAF-12 lit1-tk-luc reporter, luminescence; 0% DMSO, 100% Δ7-dafachronic acid; activation, % at 6.8 µM; hit rate 1.4% among 370,000;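 active = activation above the mean of all tested compounds plus 3 SD, cut at about 5.5% in these data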;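 also: 100% = response to 3 µM Δ7-dafachronic acid high control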
DAX1 inh-2 – blocks DAX1 repression of SF-1 activated StAR promoter; HEK293T StAR-luciferase reporter, SF-1/DAX-1 repression relief; inhibition, % at 6.8 µM; hit rate 1.1% among 370,000; AID 652010;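 active = inhibition above the mean over all tested compounds plus 3 SD, cut at about 3.6% in these data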;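 also: 0% = DAX-1 cells with DMSO and 100% = cells lacking DAX-1 with DMSO; higher inhibition means more luminescence from relief of DAX-1 repression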
ssDAF-12 act – activates DAF-12 receptor from parasite S. stercoralis; HEK293 ssDAF-12/GRIP1 lit1-tk-luc reporter, luminescence; % of 3 µM dafachronic acid response; hit rate 1% among 370,000; activation, % at 6.8 µM;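 active = activation above the mean over all tested compounds plus 3 SD, cut at about 0.9% in these data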;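 also: 0% = DMSO-only wells and 100% = 3 µM delta7-dafachronic acid wells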
An asterisk follows results filed as active; . = not tested or not shown.

SMILES	hgDAF12 agonist	DAX1 inh-1	hcDAF-12 act	DAX1 inh-2	ssDAF-12 act
CCC1CCCCN1C(=O)CSc1nnc2nc(C)cc(C)n12 (stereo not given)	1	0	0	4.0*	-2
Cc1ccc(CN2CCN(/N=C/c3ccccc3)CC2)cc1	-1	7.7*	0	0	-1
Cc1ccc(O)c(NC(=O)c2onc(C)c2Cl)c1	4	3	6.0*	0	1.8*
C1CCc2nc3c(nc2C1)CCCC3	1	5.0*	-1	1	-1
COc1ccc2nc(NC(=O)CSc3nc(C)cc(C)n3)sc2c1	-2	-1	-2	-2	-1
COC(=O)c1ccc(COc2ccc(/C=N/Nc3nc(C)cc(=O)[nH]3)cc2)cc1	5	5.8*	2	1	-1
CC(C)N1CCN(Cc2cccc(-c3ccco3)c2)CC1CCO (stereo not given)	5	0	0	0	0
Nc1[nH]c(C(=O)c2ccccc2)c(-c2ccc(Br)cc2)c1C(=O)N1CCN(CCO)CC1	3	.	0	.	-2
O=C(OCC#CCSc1nnc(-c2cccc3ccccc23)o1)c1ccc(OC(F)F)cc1	5	.	-3	.	-2
O=C1c2ccccc2-c2nnc(-c3ccc(O)cc3)cc21	11*	-1	5.9*	3	0
COc1cccc2cc(C(=O)OCC(=O)N3CC(C)OC(C)C3)c(=O)oc12 (stereo not given)	10	5.5*	5.7*	3	-1
CC(OC(=O)Cn1[nH]c(=O)c2ccccc2c1=O)C(=O)Nc1cccc(Cl)c1 (stereo not given)	1	4.2*	2	0	0
O=C(COC(=O)c1c[nH]c2ccccc12)NCc1ccccc1	1	4.7*	1	0	-1
O=C(c1ccc(Cl)cc1)c1cnc(Nc2ccccc2Cl)s1	13*	2	2	1	0
O=C(OCC#CCSc1nnc(-c2cccc3ccccc23)o1)c1ccc(OC(F)(F)F)cc1	0	.	-1	.	-2
CCOC(=O)C1(C)CCCN1C(=O)c1c(F)cccc1F (stereo not given)	6	.	2	0	-2
Cc1cccc(NC(=O)CSc2nc3c([nH]c4ccccc43)c(=O)n2C)c1	5	-1	6.0*	1	1
COC(=O)C1CN(Cc2ccc(F)cc2)CCS(=O)(=O)N1Cc1ccc(F)cc1 (stereo not given)	-1	.	-3	-1	-1
CC(CNc1nc2ccc(Cl)cc2n2cnnc12)c1ccccc1 (stereo not given)	-2	5.5*	-2	0	-2
CC(C)n1c(CCC(=O)O)ccc1-c1ccccc1	-1	4.3*	0	0	-2
C=CCn1c(SCC(C)=O)nnc1-c1ccc2ncccc2c1	-2	4.9*	-1	0	-1
COc1ccc(NC(=O)C(C)N2C(=O)c3ccccc3S2(=O)=O)c(OC)c1 (stereo not given)	-1	0	-2	1	-2
COc1ccc(S[C@]2(C(=O)N3CCN(C(C)=O)CC3)CC(=O)N(C(=O)C3CC3)[C@@H]2c2ccc(OC)cc2)cc1	-2	.	-2	-2	0
Cc1c(C(N)=O)c(N)c(C(=O)c2ccccc2)n1-c1ccccc1	-1	5.0*	-1	-1	-2
COc1ccc(CCNC(=O)CN(c2ccc(OC)cc2)S(C)(=O)=O)cc1	-1	6.4*	0	0	-1
SMILES	hgDAF12 agonist	DAX1 inh-1	hcDAF-12 act	DAX1 inh-2	ssDAF-12 act
COC(=O)C1=C(C)N(Cc2ccc(Cl)cc2)C(=S)NC1c1ccc(Br)cc1 (stereo not given)	-3	.	-1	-1	-1
CC(=O)N1CCCN(S(=O)(=O)c2ccc3c(c2)oc(=O)n3C)CC1	1	.	0	0	-1
O=C(NC1CCCCC1)c1ccc2c(c1)S(=O)(=O)c1ccccc1C2=O	2	5.0*	-1	0	-1
COc1ccc(C(=O)NCCN(C)C)c2nc3ccccc3cc12	-6	-3	5.8*	-4	0
Cc1ccc2c(c1)c1c3n2CCN(CC#N)C3CCC1 (stereo not given)	2	6.5*	0	1	-1
C#CCSc1ncc(-c2ccccc2)cn1	13*	1	4	1	1.9*
O=C(NCCc1ccccc1)c1nc(-c2cccs2)no1	11*	-1	2	0	0
Cc1ccc2nc3sc(C(=O)N4CCN(C)CC4)cc3cc2c1	2	.	0	.	-2
Cc1cc2oc(C(=O)NCC(c3ccco3)N3CCCC3)c(C)c2cc1C (stereo not given)	4	2	3	2	3.6*
CCOc1ccc2nc(SCC3CC3(Cl)Cl)[nH]c2c1 (stereo not given)	12*	5.1*	1	0	-1
COCCCNC(=O)C[C@H]1C[C@@]2(C(=O)OC)C(=C[C@H](C(C)C)O[C@@H]2C2CC2)N(Cc2ccccc2)C1=O	0	.	0	1	-1
